In the supplement of paper PMC11732987, “Enantioselective OTUD7B fragment discovery through chemoproteomics screening and high-throughput optimisation” (Communications Chemistry, 2025):

How the values were obtained:
Test in all cases: log2 ratio of Biotin-Ahx-Ub-VS probe labelling (compound/DMSO); higher = less target engagement, active = hit call of the paper (q ≤ 0.05, log2 ratio ≤ -1)
Conditions in all cases: treatment time: 3 h
[1] = compound: CCC1N(CCc2sccc12)C(=O)CCl
Procedure, shortened: (§1)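 DUBs in HEK293T lysate were labelled with Biotin-Ahx-Ub-VS (0.5 µM final, 1 h) after a 3 h treatment with compound at 50 or 200 µM or with DMSO, done in triplicate on 495 µg of lysate per sample. NeutrAvidin-enriched proteins were digested with LysC and trypsin and run by diaPASEF LC-MS/MS. Median-normalised label-free quantities gave average base-two log ratios of compound to DMSO by unpaired t-test, restricted to proteins with at least 2 unique peptides.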

[2] = compound: CN1c2ccccc2C(CS1(=O)=O)NC(=O)CCl
Procedure, shortened: as §1

[3] = compound: Cl.ClCC(=O)N1CCc2ncncc2C1
Procedure, shortened: as §1

[4] = compound: Cl.Cn1ncc2C(CCCc12)NC(=O)CCl
Procedure, shortened: as §1

[5] = compound: ClCC(=O)NC1CCOc2ccccc12
Procedure, shortened: as §1

[6] = compound: ClCC(=O)NC1CCCc2ccccc12
Procedure, shortened: (§2)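 The values are mean compound-versus-vehicle ratios derived by unpaired t-test. For 3 h, triplicate HEK293T lysate samples (495 µg each) were treated with compound at a series of concentrations or with vehicle, after which Biotin-Ahx-Ub-VS was added to 0.5 µM final for 1 h. Labelled deubiquitinases were enriched with NeutrAvidin, digested with LysC and trypsin, and analysed by diaPASEF LC-MS/MS. Ratios are log2 values from global-median-normalised Spectronaut label-free quantities, using proteins with two or more unique peptides.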

[7] = compound: ClCC(=O)N[C@@H]1CCCc2ccccc12
Procedure, shortened: as §2

[8] = compound: ClCC(=O)N[C@H]1CCCc2ccccc12
Procedure, shortened: as §2

[9] = compound: CCC1N(CCc2cc(OC)c(Cl)cc12)C(=O)CCl
Procedure, shortened: as §1

[10] = compound: CCCC1N(CCc2cc(OC)c(OC)cc12)C(=O)CCl
Procedure, shortened: as §1

Measured: log2 ratio of Biotin-Ahx-Ub-VS probe labelling

COPS5 (UniProt Q92905)
UniProt Q92905, sequence (Q92905 whole entry, looked up): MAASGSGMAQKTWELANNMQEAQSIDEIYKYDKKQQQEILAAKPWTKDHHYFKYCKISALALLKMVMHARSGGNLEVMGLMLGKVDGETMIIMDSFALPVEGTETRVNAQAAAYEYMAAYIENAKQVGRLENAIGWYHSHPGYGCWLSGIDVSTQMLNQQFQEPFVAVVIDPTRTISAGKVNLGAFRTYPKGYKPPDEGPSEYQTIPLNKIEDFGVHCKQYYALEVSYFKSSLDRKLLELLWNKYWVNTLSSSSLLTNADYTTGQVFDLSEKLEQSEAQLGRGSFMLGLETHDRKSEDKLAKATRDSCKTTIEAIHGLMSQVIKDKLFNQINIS
inactive: [1]; compound concentration: 50uM -0.164 | [1]; compound concentration: 200uM 0.0997 | [2]; compound concentration: 50uM -0.182 | [2]; compound concentration: 200uM 0.168 | [3]; compound concentration: 50uM -0.296 | [3]; compound concentration: 200uM -0.179 | [4]; compound concentration: 50uM -0.177 | [4]; compound concentration: 200uM -0.131 | [5]; compound concentration: 50uM 0.175 | [5]; compound concentration: 200uM -0.0253 | [6]; compound concentration: 0.78uM 0.0364 | [6]; compound concentration: 1.56uM -0.0289 | [6]; compound concentration: 3.13uM -0.0264 | [6]; compound concentration: 6.25uM 0.0604 | [6]; compound concentration: 12.5uM -0.134 | [6]; compound concentration: 25uM -0.0881 | [6]; compound concentration: 50uM -0.183 | [6]; compound concentration: 100uM -0.315 | [6]; compound concentration: 200uM -0.041 | [7]; compound concentration: 0.78uM -0.237 | [7]; compound concentration: 1.56uM -0.152 | [7]; compound concentration: 3.13uM -0.15 | [7]; compound concentration: 6.25uM 0.209 | [7]; compound concentration: 12.5uM -0.0611 | [7]; compound concentration: 25uM -0.26 | [7]; compound concentration: 50uM -0.29 | [7]; compound concentration: 100uM -0.155 | [7]; compound concentration: 200uM 0.052 | [8]; compound concentration: 0.78uM -0.209 | [8]; compound concentration: 1.56uM 0.0351 | [8]; compound concentration: 3.13uM -0.059 | [8]; compound concentration: 6.25uM -0.0717 | [8]; compound concentration: 12.5uM 0.171 | [8]; compound concentration: 25uM 0.148 | [8]; compound concentration: 50uM -0.0575 | [8]; compound concentration: 100uM 0.0499 | [8]; compound concentration: 200uM -0.0918 | [9]; compound concentration: 50uM 0.0938 | [9]; compound concentration: 200uM 0.311 | [10]; compound concentration: 50uM -0.111 | [10]; compound concentration: 200uM 0.0826

USP20 (UniProt Q9Y2K6)
UniProt Q9Y2K6, sequence (Q9Y2K6 whole entry): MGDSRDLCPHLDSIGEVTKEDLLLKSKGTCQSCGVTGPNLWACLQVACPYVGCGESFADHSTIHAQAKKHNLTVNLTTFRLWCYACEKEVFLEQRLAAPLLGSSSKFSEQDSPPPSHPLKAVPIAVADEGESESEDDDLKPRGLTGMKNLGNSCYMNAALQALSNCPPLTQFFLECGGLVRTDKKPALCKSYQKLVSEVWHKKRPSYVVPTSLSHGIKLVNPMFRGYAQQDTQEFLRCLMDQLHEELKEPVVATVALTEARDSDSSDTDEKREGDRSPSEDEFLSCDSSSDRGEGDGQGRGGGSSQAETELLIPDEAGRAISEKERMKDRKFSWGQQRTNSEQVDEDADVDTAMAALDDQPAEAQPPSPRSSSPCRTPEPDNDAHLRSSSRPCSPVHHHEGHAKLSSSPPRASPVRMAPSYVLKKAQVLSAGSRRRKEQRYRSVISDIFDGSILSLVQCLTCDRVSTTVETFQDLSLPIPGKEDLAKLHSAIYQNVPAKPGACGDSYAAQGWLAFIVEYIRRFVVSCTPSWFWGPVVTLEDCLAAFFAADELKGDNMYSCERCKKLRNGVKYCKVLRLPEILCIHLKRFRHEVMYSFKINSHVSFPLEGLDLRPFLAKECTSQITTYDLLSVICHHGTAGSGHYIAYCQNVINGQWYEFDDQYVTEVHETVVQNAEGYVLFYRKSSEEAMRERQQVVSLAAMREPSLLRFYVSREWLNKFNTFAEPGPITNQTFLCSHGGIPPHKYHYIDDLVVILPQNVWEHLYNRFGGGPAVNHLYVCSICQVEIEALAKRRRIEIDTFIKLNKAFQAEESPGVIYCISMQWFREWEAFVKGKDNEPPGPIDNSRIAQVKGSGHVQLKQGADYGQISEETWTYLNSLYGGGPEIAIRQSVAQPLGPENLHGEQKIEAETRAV
inactive: [6]; compound concentration: 0.78uM -0.154 | [6]; compound concentration: 1.56uM -0.0255 | [6]; compound concentration: 3.13uM -0.00841 | [6]; compound concentration: 6.25uM -0.000882 | [6]; compound concentration: 12.5uM -0.0255 | [6]; compound concentration: 25uM 0.0283 | [6]; compound concentration: 50uM 0.0248 | [6]; compound concentration: 100uM -0.235 | [6]; compound concentration: 200uM -0.41 | [7]; compound concentration: 0.78uM -0.0803 | [7]; compound concentration: 1.56uM 0.0532 | [7]; compound concentration: 3.13uM -0.0362 | [7]; compound concentration: 6.25uM -0.00476 | [7]; compound concentration: 12.5uM -0.141 | [7]; compound concentration: 25uM -0.125 | [7]; compound concentration: 50uM -0.102 | [7]; compound concentration: 100uM -0.0854 | [7]; compound concentration: 200uM -0.279 | [8]; compound concentration: 0.78uM -0.0632 | [8]; compound concentration: 1.56uM 0.0904 | [8]; compound concentration: 3.13uM -0.0898 | [8]; compound concentration: 6.25uM 0.0566 | [8]; compound concentration: 12.5uM 0.0631 | [8]; compound concentration: 25uM -0.0313 | [8]; compound concentration: 50uM 0.0027 | [8]; compound concentration: 100uM -0.13 | [8]; compound concentration: 200uM -0.329

UniProt Q9UGI0
UniProt Q9UGI0, sequence (Q9UGI0 whole entry): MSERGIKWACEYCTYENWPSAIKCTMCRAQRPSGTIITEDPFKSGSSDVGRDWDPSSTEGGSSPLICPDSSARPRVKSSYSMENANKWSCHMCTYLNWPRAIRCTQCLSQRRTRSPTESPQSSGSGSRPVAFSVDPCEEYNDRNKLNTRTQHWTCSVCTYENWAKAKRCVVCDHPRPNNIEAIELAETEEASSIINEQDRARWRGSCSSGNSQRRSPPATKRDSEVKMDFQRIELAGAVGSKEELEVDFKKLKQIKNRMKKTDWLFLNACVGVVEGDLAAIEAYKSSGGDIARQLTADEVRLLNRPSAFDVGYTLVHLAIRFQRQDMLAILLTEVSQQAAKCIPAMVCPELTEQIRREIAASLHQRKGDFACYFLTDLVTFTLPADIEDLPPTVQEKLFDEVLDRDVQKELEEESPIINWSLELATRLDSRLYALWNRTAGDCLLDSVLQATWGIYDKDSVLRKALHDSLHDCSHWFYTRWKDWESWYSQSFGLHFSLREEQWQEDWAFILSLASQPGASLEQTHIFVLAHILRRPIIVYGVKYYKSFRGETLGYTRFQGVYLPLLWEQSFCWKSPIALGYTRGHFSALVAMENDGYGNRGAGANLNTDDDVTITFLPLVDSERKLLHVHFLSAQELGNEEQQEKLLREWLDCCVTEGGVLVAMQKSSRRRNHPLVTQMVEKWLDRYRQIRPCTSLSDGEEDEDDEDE
inactive: [1]; compound concentration: 50uM -0.292 | [1]; compound concentration: 200uM -0.203 | [2]; compound concentration: 50uM -0.406 | [2]; compound concentration: 200uM 0.104 | [3]; compound concentration: 50uM -0.538 | [3]; compound concentration: 200uM -0.31 | [4]; compound concentration: 50uM -0.202 | [4]; compound concentration: 200uM 0.279 | [5]; compound concentration: 50uM 0.0945 | [5]; compound concentration: 200uM -0.4 | [6]; compound concentration: 0.78uM -0.0262 | [6]; compound concentration: 1.56uM 0.0502 | [6]; compound concentration: 3.13uM -0.0706 | [6]; compound concentration: 6.25uM 0.0502 | [6]; compound concentration: 12.5uM 0.00734 | [6]; compound concentration: 25uM -0.073 | [6]; compound concentration: 50uM -0.0421 | [6]; compound concentration: 100uM -0.161 | [6]; compound concentration: 200uM -0.304 | [7]; compound concentration: 0.78uM 0.0537 | [7]; compound concentration: 1.56uM -0.0707 | [7]; compound concentration: 3.13uM 0.111 | [7]; compound concentration: 6.25uM -0.134 | [7]; compound concentration: 12.5uM -0.0472 | [7]; compound concentration: 25uM -0.0247 | [7]; compound concentration: 50uM -0.136 | [7]; compound concentration: 100uM -0.218 | [7]; compound concentration: 200uM -0.262 | [8]; compound concentration: 0.78uM -0.114 | [8]; compound concentration: 1.56uM 0.117 | [8]; compound concentration: 3.13uM -0.00437 | [8]; compound concentration: 6.25uM -0.00155 | [8]; compound concentration: 12.5uM -0.143 | [8]; compound concentration: 25uM -0.115 | [8]; compound concentration: 50uM 0.0192 | [8]; compound concentration: 100uM -0.022 | [8]; compound concentration: 200uM -0.133 | [9]; compound concentration: 50uM -0.0637 | [9]; compound concentration: 200uM -0.0883 | [10]; compound concentration: 50uM -0.0341 | [10]; compound concentration: 200uM -0.418

USP14 (UniProt P54578)
UniProt P54578, sequence (P54578 whole entry): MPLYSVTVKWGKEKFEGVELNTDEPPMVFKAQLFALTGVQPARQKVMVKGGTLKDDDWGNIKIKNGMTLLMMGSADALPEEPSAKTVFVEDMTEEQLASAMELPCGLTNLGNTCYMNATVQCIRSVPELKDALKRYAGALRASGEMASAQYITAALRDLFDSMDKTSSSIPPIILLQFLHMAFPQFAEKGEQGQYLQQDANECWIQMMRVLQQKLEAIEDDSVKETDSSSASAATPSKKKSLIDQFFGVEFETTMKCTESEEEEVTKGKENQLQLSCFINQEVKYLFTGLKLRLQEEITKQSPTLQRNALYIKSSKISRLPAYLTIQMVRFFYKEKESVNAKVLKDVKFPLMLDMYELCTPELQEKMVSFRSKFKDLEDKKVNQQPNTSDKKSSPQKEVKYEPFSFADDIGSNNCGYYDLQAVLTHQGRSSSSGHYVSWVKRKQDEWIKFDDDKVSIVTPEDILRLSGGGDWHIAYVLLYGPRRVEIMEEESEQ
inactive: [1]; compound concentration: 50uM -0.3 | [1]; compound concentration: 200uM -0.357 | [2]; compound concentration: 50uM -0.167 | [2]; compound concentration: 200uM -0.105 | [3]; compound concentration: 50uM 0.049 | [3]; compound concentration: 200uM -0.23 | [4]; compound concentration: 50uM 0.132 | [4]; compound concentration: 200uM 0.0271 | [5]; compound concentration: 50uM -0.194 | [5]; compound concentration: 200uM -0.0567 | [6]; compound concentration: 0.78uM -0.378 | [6]; compound concentration: 1.56uM -0.128 | [6]; compound concentration: 3.13uM -0.334 | [6]; compound concentration: 6.25uM -0.143 | [6]; compound concentration: 12.5uM -0.315 | [6]; compound concentration: 25uM -0.455 | [6]; compound concentration: 50uM -0.285 | [6]; compound concentration: 100uM -0.509 | [6]; compound concentration: 200uM -0.231 | [7]; compound concentration: 0.78uM -0.393 | [7]; compound concentration: 1.56uM -0.0826 | [7]; compound concentration: 3.13uM -0.368 | [7]; compound concentration: 6.25uM -0.447 | [7]; compound concentration: 12.5uM -0.296 | [7]; compound concentration: 25uM -0.25 | [7]; compound concentration: 50uM -0.116 | [7]; compound concentration: 100uM -0.289 | [7]; compound concentration: 200uM -0.289 | [8]; compound concentration: 0.78uM -0.158 | [8]; compound concentration: 1.56uM -0.187 | [8]; compound concentration: 3.13uM -0.308 | [8]; compound concentration: 6.25uM -0.249 | [8]; compound concentration: 12.5uM -0.442 | [8]; compound concentration: 25uM -0.253 | [8]; compound concentration: 50uM -0.322 | [8]; compound concentration: 100uM -0.332 | [8]; compound concentration: 200uM -0.157 | [9]; compound concentration: 50uM -0.071 | [9]; compound concentration: 200uM -0.127 | [10]; compound concentration: 50uM -0.132 | [10]; compound concentration: 200uM 0.0879
